In PubChem BioAssay (NCI):
Several values for one entry are separate records, joined by “and”; a condition that tells them apart may be missing. Identical values can stand only once. About 83,000 compounds went through this panel and 20% of them were active in at least one assay; those are over-represented in the sample as a whole.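 Compound tested at a single concentration for 48 hours in 96-well plates; a percent growth value below 10 was scored as active.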 Activity calls are given as the source filed them.

What follows are compounds tested on MDA-MB-468 breast (assay: NCI-60 one-dose screen, 48 h (100 = growth as untreated, 0 = no growth, -100 = all killed)). Details: 10 µM unless noted.
In the case of `O=c1[nH]c2cc(Cl)c(Cl)cc2n2cc3ncccc3c12`, the growth is reported as 0.904% (active). For `COc1ccc(OC)c(Cn2cc3c(c2-c2ccccc2)CCc2cnoc2-3)c1`, the growth was 29.7% (inactive). `CCc1c(CC(=O)O)c2cc(C)ccc2n1Cc1ccc(Cl)cc1` was tested, and the growth was 95.3% (inactive) and 94.5% (inactive). `C/C=C1/CN(CCCCC)CC[C@H]1C(=O)c1cc2ccccc2[nH]1` was tested, and the growth was 90.7% (inactive). For `Cc1ccc(S(=O)(=O)Nc2ccc(-c3cc(-c4cccc(F)c4)c(C#N)c(=O)[nH]3)cc2)cc1`, the growth was 67.9% (inactive). `Oc1c(CN2CCCC2)cc(CSCc2ccccc2)c2cccnc12` was tested, and the growth was -33.1% (active). `C[C@]12CC[C@H]3[C@@H](CC[C@H]4C[C@@H](O)CC[C@@]43C)[C@@H]1CC(=O)C2` was tested, and the growth was 113% (inactive).
